Test results from PubChem BioAssay (NCI).
This is part of a sample that, as a whole, favours compounds with a hit. Of some 83,000 tested, about 20% had one in any assay.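 The endpoint reported here, percent growth, reads 100 for growth as untreated, 0 for no net growth and -100 for all cells dead.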 Calls of active or inactive are those of the source. Rule for the calls: active = growth percent below 10; inactive = the rest.

Tests used:
Assay in all cases: NCI-60 one-dose screen, 48 h (100 = growth as untreated, 0 = no growth, -100 = all killed)
Details in all cases: 10 µM unless noted
DU-145 prostate = test system: DU-145 prostate
K-562 leukemia = test system: K-562 leukemia
MALME-3M melanoma = test system: MALME-3M melanoma
MDA-MB-231 breast = test system: MDA-MB-231 breast
RXF 393 renal = test system: RXF 393 renal
SF-268 CNS = test system: SF-268 CNS
SF-295 CNS = test system: SF-295 CNS
SF-539 CNS = test system: SF-539 CNS
UACC-257 melanoma = test system: UACC-257 melanoma
M14 melanoma = test system: M14 melanoma
HCT-15 colon = test system: HCT-15 colon
HT29 colon = test system: HT29 colon
SNB-75 CNS = test system: SNB-75 CNS
SNB-19 CNS = test system: SNB-19 CNS
U251 CNS = test system: U251 CNS
PC-3 prostate = test system: PC-3 prostate
SK-MEL-5 melanoma = test system: SK-MEL-5 melanoma
UACC-62 melanoma = test system: UACC-62 melanoma
LOX IMVI melanoma = test system: LOX IMVI melanoma
SK-MEL-28 melanoma = test system: SK-MEL-28 melanoma

Measured: growth

O=C(/C(=C/c1ccc([N+](=O)[O-])cc1)SCc1ccccc1)c1ccc(Cl)cc1
active: K-562 leukemia 5.41% | UACC-62 melanoma 9.57%
inactive: DU-145 prostate 79.3% | MALME-3M melanoma 85.3% | MDA-MB-231 breast 54.8% | RXF 393 renal 67.3% | SF-268 CNS 86.5% | SF-295 CNS 90.3% | SF-539 CNS 94.3% | UACC-257 melanoma 90.2% | M14 melanoma 67.3% | HCT-15 colon 34.3% | HT29 colon 52% | SNB-75 CNS 85% | SNB-19 CNS 70.6% | U251 CNS 61.6% | PC-3 prostate 60.9% | SK-MEL-5 melanoma 73% | LOX IMVI melanoma 32.6% | SK-MEL-28 melanoma 94.6%

COc1cc(C(=O)Nc2cc(O)c(C/C=C(\C)CCC=C(C)C)c(O)c2)cc2c1O[C@]1(C)CC[C@@H](O)C(C)(C)[C@H]1C2
active: K-562 leukemia -31.5% | MALME-3M melanoma -5.78% | MDA-MB-231 breast -36.5% | RXF 393 renal -40.3% | SF-295 CNS -36.2% | SF-539 CNS -41.7% | M14 melanoma -0.604% | HCT-15 colon 1.55% | HT29 colon -25.5% | U251 CNS 6.63% | SK-MEL-5 melanoma -39.6% | UACC-62 melanoma 0.641% | LOX IMVI melanoma -33.8%
inactive: DU-145 prostate 27% | SF-268 CNS 24.8% | UACC-257 melanoma 24% | SNB-75 CNS 20.2% | SNB-19 CNS 32.2% | PC-3 prostate 18.1% | SK-MEL-28 melanoma 25.8%

COc1ccc(Nc2cc(NC(=O)CNc3cc(OC)c(Cl)c(OC)c3Cl)ncn2)cc1
inactive: DU-145 prostate 98.8% | K-562 leukemia 74.1% | MALME-3M melanoma 106% | MDA-MB-231 breast 69.4% | RXF 393 renal 86.7% | SF-268 CNS 78.3% | SF-295 CNS 76.4% | SF-539 CNS 82% | UACC-257 melanoma 88% | M14 melanoma 75.2% | HCT-15 colon 73.5% | HT29 colon 80.9% | SNB-75 CNS 81.3% | SNB-19 CNS 96.8% | U251 CNS 88.5% | PC-3 prostate 57.9% | SK-MEL-5 melanoma 85.1% | UACC-62 melanoma 62.8% | LOX IMVI melanoma 57.2% | SK-MEL-28 melanoma 84.7%

COc1ccc(Cl)c([N+](=O)[O-])c1
inactive: DU-145 prostate 108% | K-562 leukemia 99.8% | MALME-3M melanoma 106% | MDA-MB-231 breast 102% | RXF 393 renal 108% | SF-268 CNS 104% | SF-295 CNS 98% | SF-539 CNS 91.9% | UACC-257 melanoma 111% | M14 melanoma 96.3% | HCT-15 colon 103% | HT29 colon 107% | SNB-75 CNS 98.2% | SNB-19 CNS 103% | U251 CNS 106% | PC-3 prostate 105% | SK-MEL-5 melanoma 99.2% | UACC-62 melanoma 97% | LOX IMVI melanoma 97.2% | SK-MEL-28 melanoma 106%

C1=CC2=CC=C3C=CC=C4C(c5nc6c7ccccc7c7ccccc7c6[nH]5)=CC(=C1)C2C34 (stereo not given)
inactive: DU-145 prostate 105% | K-562 leukemia 90.4% | MALME-3M melanoma 117% | MDA-MB-231 breast 76.8% | RXF 393 renal 99.8% | SF-268 CNS 85.4% | SF-295 CNS 113% | SF-539 CNS 101% | UACC-257 melanoma 105% | M14 melanoma 99.3% | HCT-15 colon 90.8% | HT29 colon 102% | SNB-75 CNS 102% | SNB-19 CNS 103% | U251 CNS 104% | PC-3 prostate 78.8% | SK-MEL-5 melanoma 101% | UACC-62 melanoma 61.6% | LOX IMVI melanoma 86.3% | SK-MEL-28 melanoma 107%

O=C(CN1N=C(c2ccc(F)cc2)CCC1=O)Nc1nccs1
inactive: DU-145 prostate 118% | K-562 leukemia 92.6% | MALME-3M melanoma 105% | MDA-MB-231 breast 109% | RXF 393 renal 110% | SF-268 CNS 99.9% | SF-295 CNS 97.3% | SF-539 CNS 98.1% | UACC-257 melanoma 92.8% | M14 melanoma 102% | HCT-15 colon 99.3% | HT29 colon 87% | SNB-75 CNS 92.2% | SNB-19 CNS 91.4% | U251 CNS 101% | PC-3 prostate 88.3% | SK-MEL-5 melanoma 98.4% | UACC-62 melanoma 92.5% | LOX IMVI melanoma 98.9% | SK-MEL-28 melanoma 109%

NC(N)=NC(N)=Nc1cc2ccccc2c2ccccc12
active: K-562 leukemia 5.89% | MALME-3M melanoma -8.45% | M14 melanoma -33.4%
inactive: DU-145 prostate 56.3% | MDA-MB-231 breast 15.6% | RXF 393 renal 36.3% | SF-268 CNS 48% | SF-295 CNS 53.3% | SF-539 CNS 59.9% | UACC-257 melanoma 74.4% | HCT-15 colon 57.8% | HT29 colon 12.6% | SNB-75 CNS 57.7% | SNB-19 CNS 35.8% | U251 CNS 33.8% | PC-3 prostate 24.4% | SK-MEL-5 melanoma 45.6% | UACC-62 melanoma 43.6% | LOX IMVI melanoma 16.5% | SK-MEL-28 melanoma 55.9%

Cc1ccc(C(=O)/C(=C/c2ccc([N+](=O)[O-])cc2)S(=O)Cc2ccccc2)cc1 (stereo not given)
inactive: SF-268 CNS 35.8% | SF-295 CNS 82.3% | UACC-257 melanoma 65.9% | SNB-75 CNS 43.4% | SNB-19 CNS 34.8% | U251 CNS 13.4% | SK-MEL-5 melanoma 37.8% | SK-MEL-28 melanoma 17.1%
active: DU-145 prostate 4.09% | K-562 leukemia 4.71% | MALME-3M melanoma -13.8% | MDA-MB-231 breast -2.07% | RXF 393 renal -81.6% | SF-539 CNS -43.5% | M14 melanoma -26.1% | HCT-15 colon -8.82% | HT29 colon -21% | PC-3 prostate -0.822% | UACC-62 melanoma -54.9% | LOX IMVI melanoma -82.1%

COc1ccc(-c2[nH]c3ccccc3c2C=C(C#N)C#N)cc1
inactive: MALME-3M melanoma 87.4% | MDA-MB-231 breast 17.6% | SF-268 CNS 25.1% | UACC-257 melanoma 54.2% | HCT-15 colon 18% | HT29 colon 10.3% | SNB-19 CNS 67% | U251 CNS 27.8% | PC-3 prostate 19.1% | UACC-62 melanoma 15.2% | LOX IMVI melanoma 31.4% | SK-MEL-28 melanoma 44.5%
active: DU-145 prostate -10.1% | K-562 leukemia -5.54% | RXF 393 renal 3.79% | SF-295 CNS -50.4% | SF-539 CNS -26.8% | M14 melanoma 1.05% | SNB-75 CNS 0.534% | SK-MEL-5 melanoma 2.62%

Cc1ccc(C(=O)O)o1
inactive: DU-145 prostate 107% | K-562 leukemia 103% | MALME-3M melanoma 104% | MDA-MB-231 breast 111% | RXF 393 renal 118% | SF-268 CNS 98.1% | SF-295 CNS 99.8% | SF-539 CNS 99.5% | UACC-257 melanoma 103% | M14 melanoma 101% | HCT-15 colon 112% | HT29 colon 92.4% | SNB-75 CNS 90.7% | SNB-19 CNS 112% | U251 CNS 98.3% | PC-3 prostate 90.2% | SK-MEL-5 melanoma 102% | UACC-62 melanoma 107% | LOX IMVI melanoma 100% | SK-MEL-28 melanoma 108%

O=C1NN(c2ccccc2)C(c2ccc(Cl)cc2)N2CCC[C@H]12 (stereo not given in full)
inactive: DU-145 prostate 100% | K-562 leukemia 97% | MALME-3M melanoma 92.2% | MDA-MB-231 breast 113% | RXF 393 renal 108% | SF-268 CNS 97.4% | SF-295 CNS 101% | SF-539 CNS 111% | UACC-257 melanoma 94.7% | M14 melanoma 97.9% | HCT-15 colon 92.9% | HT29 colon 101% | SNB-75 CNS 75.6% | SNB-19 CNS 94.6% | U251 CNS 101% | PC-3 prostate 99.6% | SK-MEL-5 melanoma 96.1% | UACC-62 melanoma 87.3% | LOX IMVI melanoma 87.8% | SK-MEL-28 melanoma 104%

CN1CCN(CC#CCOC(=O)CNC(=O)[C@]23CCC(C)(C)C[C@H]2C2=CC[C@@H]4[C@@]5(C)CC[C@H](O)C(C)(C)[C@@H]5CC[C@@]4(C)[C@]2(C)CC3)CC1
inactive: DU-145 prostate 96.7% | K-562 leukemia 70.1% | MALME-3M melanoma 92.5% | MDA-MB-231 breast 95.5% | RXF 393 renal 78.1% | SF-268 CNS 88% | SF-295 CNS 96.9% | SF-539 CNS 83.5% | UACC-257 melanoma 95.1% | M14 melanoma 96.8% | HCT-15 colon 77% | HT29 colon 75.5% | SNB-75 CNS 80.9% | SNB-19 CNS 87.1% | U251 CNS 83.3% | PC-3 prostate 83.4% | SK-MEL-5 melanoma 88.6% | UACC-62 melanoma 90.3% | LOX IMVI melanoma 81.3% | SK-MEL-28 melanoma 104%

CCOC(=O)c1c(C)nc2c(c1N)CC(=O)N2CCc1ccccc1
active: DU-145 prostate 9.55% | HT29 colon 6.02% | SK-MEL-5 melanoma 3.27% | LOX IMVI melanoma 9.25%
inactive: K-562 leukemia 11.7% | MALME-3M melanoma 49.1% | MDA-MB-231 breast 31.8% | RXF 393 renal 27.1% | SF-268 CNS 24% | SF-295 CNS 15.6% | SF-539 CNS 13.7% | UACC-257 melanoma 56.6% | M14 melanoma 18% | HCT-15 colon 17.2% | SNB-75 CNS 80.1% | SNB-19 CNS 22.4% | U251 CNS 31.8% | PC-3 prostate 17.3% | UACC-62 melanoma 32.1% | SK-MEL-28 melanoma 39.9%

C=C1C(=O)O[C@H]2[C@H]1CC/C(COC(=O)NCC(=O)Nc1ccc(OC)c(C(N)=O)c1O)=C\CC[C@@]1(C)O[C@@H]21
inactive: DU-145 prostate 66.4% | MALME-3M melanoma 59.7% | MDA-MB-231 breast 68.2% | RXF 393 renal 16.5% | SF-268 CNS 70.8% | SF-295 CNS 101% | UACC-257 melanoma 53.3% | M14 melanoma 62.9% | HCT-15 colon 91.2% | HT29 colon 18.8% | SNB-75 CNS 76.9% | SNB-19 CNS 73.9% | U251 CNS 62.6% | PC-3 prostate 85.7% | SK-MEL-5 melanoma 76.4% | UACC-62 melanoma 42.8% | LOX IMVI melanoma 55.8% | SK-MEL-28 melanoma 47.9%
active: K-562 leukemia 8.95% | SF-539 CNS 7.54%

N#Cc1ccc(C2C3=C(CCCC3=O)OC3=C2C(=O)c2ccccc2C3=O)cc1 (stereo not given)
active: MDA-MB-231 breast 5.78% | LOX IMVI melanoma 9.4%
inactive: DU-145 prostate 86.8% | K-562 leukemia 40.3% | MALME-3M melanoma 83.4% | RXF 393 renal 102% | SF-268 CNS 70.9% | SF-295 CNS 91.7% | SF-539 CNS 30.5% | UACC-257 melanoma 52.3% | M14 melanoma 81.8% | HCT-15 colon 74.5% | HT29 colon 97.1% | SNB-75 CNS 62.6% | SNB-19 CNS 105% | U251 CNS 70% | PC-3 prostate 72.6% | SK-MEL-5 melanoma 61.1% | UACC-62 melanoma 35.1% | SK-MEL-28 melanoma 112%
